# Reference: the supplement of paper PMC8728848
# Many of the other results were omitted from the sample, so the strongest signals are more common in it than they were.
# Key:
# Test in all cases: glycan array binding signal (z-score within array); higher = stronger binding
# Settings in all cases: glycan notation: IUPAC condensed, linker removed
# [1] = target: Fuc(a1-2)Gal(b1-3)GalNAc(a1-3)[Fuc(a1-2)]Gal(b1-4)GlcNAc
# Method in brief: (§1)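 From the Consortium for Functional Glycomics database, 3228 arrays were curated, keeping only those whose protein sequence was available. Binding is given as a within-array Z-score averaged across arrays sharing a protein sequence and across linkers. Negative Z-scores can be read as non-binding.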
# [2] = target: Fuc(a1-2)Gal(b1-4)GlcNAc(b1-2)Man(a1-3)[Fuc(a1-2)Gal(b1-4)GlcNAc(b1-2)Man(a1-6)]Man(b1-4)GlcNAc(b1-4)[Fuc(a1-6)]GlcNAc
# Method in brief: as §1
# [3] = target: Fuc(a1-2)Gal(b1-4)[Fuc(a1-3)]GlcNAc(b1-2)Man(a1-3)[Fuc(a1-2)Gal(b1-4)[Fuc(a1-3)]GlcNAc(b1-2)Man(a1-6)]Man(b1-4)GlcNAc(b1-4)[Fuc(a1-6)]GlcNAc
# Method in brief: as §1
# [4] = target: Fuc(a1-2)Gal(b1-4)[Fuc(a1-3)]GlcNAc(b1-3)Gal(b1-4)[Fuc(a1-3)]GlcNAc
# Method in brief: as §1
# [5] = target: Fuc(a1-2)Gal(b1-4)[Fuc(a1-3)]GlcNAc(b1-3)Gal(b1-4)[Fuc(a1-3)]GlcNAc(b1-3)Gal(b1-4)[Fuc(a1-3)]GlcNAc
# Method in brief: as §1
# [6] = target: Fuc(a1-2)Gal(b1-4)[Fuc(a1-3)]GlcNAc(b1-3)[Neu5Ac(a2-6)Gal(b1-4)GlcNAc(b1-6)]Gal(b1-4)Glc
# Method in brief: as §1
# Fuc(a1-2)[Gal(a1-3)]Gal = target: Fuc(a1-2)[Gal(a1-3)]Gal
# Method in brief: as §1
# [7] = target: Fuc(a1-2)[Gal(a1-3)]Gal(b1-3)GlcNAc
# Method in brief: as §1
# [8] = target: Fuc(a1-2)[Gal(a1-3)]Gal(b1-3)GlcNAc(b1-3)GalNAc
# Method in brief: as §1
# [9] = target: Fuc(a1-2)[Gal(a1-3)]Gal(b1-4)[Fuc(a1-3)]GlcNAc(b1-3)GalNAc
# Method in brief: as §1
# [10] = target: Fuc(a1-2)[GalNAc(a1-3)]Gal(b1-3)GalNAc(a1-3)[Fuc(a1-2)]Gal(b1-4)GlcNAc
# Method in brief: as §1
# [11] = target: Fuc(a1-2)[GalNAc(a1-3)]Gal(b1-3)GlcNAc
# Method in brief: as §1
# [12] = target: Fuc(a1-2)[GalNAc(a1-3)]Gal(b1-4)GlcNAc(b1-3)Gal(b1-4)GlcNAc(b1-3)Gal(b1-4)GlcNAc
# Method in brief: as §1
# [13] = target: Fuc(a1-2)[GalNAc(a1-3)]Gal(b1-4)GlcNAc(b1-3)[Fuc(a1-2)[GalNAc(a1-3)]Gal(b1-4)GlcNAc(b1-6)]GalNAc
# Method in brief: as §1
# [14] = target: Fuc(a1-3)[Gal(b1-4)]GlcNAc(b1-3)Gal(b1-3)[Fuc(a1-4)]GlcNAc
# Method in brief: as §1
# [15] = target: Fuc(a1-3)[Gal(b1-4)]GlcNAc(b1-3)Gal(b1-4)[Fuc(a1-3)]GlcNAc
# Method in brief: as §1
# [16] = target: Fuc(a1-3)[Gal(b1-4)]GlcNAc(b1-3)Gal(b1-4)[Fuc(a1-3)]GlcNAc(b1-3)Gal(b1-4)[Fuc(a1-3)]GlcNAc
# Method in brief: as §1
# [17] = target: Fuc(a1-3)[Gal3S(b1-4)]GlcNAc6S
# Method in brief: as §1
# [18] = target: Fuc(a1-3)[GalNAc(b1-4)]GlcNAc6S
# Method in brief: as §1
# Gal(a1-3)Gal(b1-4)Glc = target: Gal(a1-3)Gal(b1-4)Glc
# Method in brief: as §1
# [19] = target: Gal(a1-3)Gal(b1-4)[Fuc(a1-3)]GlcNAc(b1-2)Man(a1-3)[Gal(a1-3)Gal(b1-4)[Fuc(a1-3)]GlcNAc(b1-2)Man(a1-6)]Man(b1-4)GlcNAc(b1-4)GlcNAc
# Method in brief: as §1
# [20] = target: Gal(a1-4)Gal(b1-3)GlcNAc(b1-2)Man(a1-3)[Gal(a1-4)Gal(b1-3)GlcNAc(b1-2)Man(a1-6)]Man(b1-4)GlcNAc(b1-4)GlcNAc
# Method in brief: as §1
# [21] = target: Gal(b1-3)GlcNAc(b1-3)Gal(b1-3)GlcNAc
# Method in brief: as §1
# [22] = target: Gal(b1-3)[Fuc(a1-4)]GlcNAc(b1-3)Gal(b1-3)[Fuc(a1-4)]GlcNAc
# Method in brief: as §1
# [23] = target: Gal(b1-4)GlcNAc(b1-2)[Gal(b1-4)GlcNAc(b1-6)]Man(a1-6)[GlcNAc(b1-4)][Gal(b1-4)GlcNAc(b1-2)Man(a1-3)]Man(b1-4)GlcNAc(b1-4)GlcNAc
# Method in brief: as §1
# [24] = target: Gal(b1-4)GlcNAc(b1-3)Gal(b1-4)GlcNAc(b1-2)[Gal(b1-4)GlcNAc(b1-3)Gal(b1-4)GlcNAc(b1-6)]Man(a1-6)[Gal(b1-4)GlcNAc(b1-3)Gal(b1-4)GlcNAc(b1-2)Man(a1-3)]Man(b1-4)GlcNAc(b1-4)GlcNAc
# Method in brief: as §1
# [25] = target: Gal(b1-4)GlcNAc(b1-3)Gal(b1-4)GlcNAc(b1-3)Gal(b1-4)GlcNAc(b1-2)Man(a1-3)[Gal(b1-4)GlcNAc(b1-3)Gal(b1-4)GlcNAc(b1-3)Gal(b1-4)GlcNAc(b1-2)Man(a1-6)]Man(b1-4)GlcNAc(b1-4)[Fuc(a1-6)]GlcNAc
# Method in brief: as §1
# [26] = target: Gal(b1-4)GlcNAc(b1-3)Gal(b1-4)GlcNAc(b1-3)[Gal(b1-4)GlcNAc(b1-3)Gal(b1-4)GlcNAc(b1-6)]GalNAc
# Method in brief: as §1
# [27] = target: Gal(b1-4)GlcNAc(b1-3)Gal(b1-4)GlcNAc(b1-6)[Gal(b1-3)]GalNAc
# Method in brief: as §1
# Gal3S(b1-3)GlcNAc = target: Gal3S(b1-3)GlcNAc
# Method in brief: as §1
binder,measurement,setting,value
"DC-Sign (Homo sapiens), Q9NNX6 (protein) MSDSKEPRLQQLGLLEEEQLRGLGFRQTRGYKSLAGCLGHGPLVLQLLSFTLLAGLLVQVSKVPSSISQEQSRQDAIYQNLTQLKAAVGELSEKSKLQEIYQELTQLKAAVGELPEKSKLQEIYQELTRLKAAVGELPEKSKLQEIYQELTWLKAAVGELPEKSKMQEIYQELTRLKAAVGELPEKSKQQEIYQELTRLKAAVGELPEKSKQQEIYQELTRLKAAVGELPEKSKQQEIYQELTQLKAAVERLCHPCPWEWTFFQGNCYFMSNSQRNWHDSITACKEVGAQLVVIKSAEEQNFLQLQSSRSNRFTWMGLSDLNQEGTWQWVDGSPLLPSFKQYWNRGEPNNVGEEDCAEFSGNGWNDDKCNLAKFWICKKSAASCSRDEEQFLSPAPATPNPPPA",glycan array binding signal (z-score),[1],-0.14
same,glycan array binding signal (z-score),[2],-0.182
same,glycan array binding signal (z-score),[3],9.49
same,glycan array binding signal (z-score),[4],12.6
same,glycan array binding signal (z-score),[5],6.53
same,glycan array binding signal (z-score),[6],-0.045
same,glycan array binding signal (z-score),Fuc(a1-2)[Gal(a1-3)]Gal,0.684
same,glycan array binding signal (z-score),[7],-0.126
same,glycan array binding signal (z-score),[8],-0.189
same,glycan array binding signal (z-score),[9],-0.164
same,glycan array binding signal (z-score),[10],-0.193
same,glycan array binding signal (z-score),[11],-0.122
same,glycan array binding signal (z-score),[12],-0.15
same,glycan array binding signal (z-score),[13],-0.189
same,glycan array binding signal (z-score),[14],5.28
same,glycan array binding signal (z-score),[15],2.48
same,glycan array binding signal (z-score),[16],8.36
same,glycan array binding signal (z-score),[17],-0.13
same,glycan array binding signal (z-score),[18],1.43
same,glycan array binding signal (z-score),Gal(a1-3)Gal(b1-4)Glc,-0.198
same,glycan array binding signal (z-score),[19],-0.165
same,glycan array binding signal (z-score),[20],-0.131
same,glycan array binding signal (z-score),[21],-0.156
same,glycan array binding signal (z-score),[22],2.51
same,glycan array binding signal (z-score),[23],-0.187
same,glycan array binding signal (z-score),[24],0.026
same,glycan array binding signal (z-score),[25],-0.137
same,glycan array binding signal (z-score),[26],-0.146
same,glycan array binding signal (z-score),[27],-0.097
same,glycan array binding signal (z-score),Gal3S(b1-3)GlcNAc,-0.136
